Experimental findings from PubChem BioAssay AID463190 (Sanford-Burnham Center for Chemical Genomics, 2010) are described below.

Each structure is given as a SMILES string. In all, about 330,000 compounds went through this assay and about 7,300 (2.2%) were called active.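 The calls were made as follows: active = inhibition of at least 40%; inactive = the rest.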 What follows is part of a selection rich in actives, with near analogues and random picks from the rest.

This assay in a line: growth inhibitors of tim10-1 mutant yeast, primary screen, luminescence, uHTS (AID 463190).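 Also: mutant grown at 25 °C; 0% = DMSO wells with yeast and 100% = wells holding no yeast.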 The settings on record: S. cerevisiae tim10-1 ts strain growth, BacTiter-Glo, 24 h; at 20 µM; hits give high values.
In the case of `N#CC1=C(N)Oc2c(c(=O)oc3ccccc23)C1c1ccccc1OC(=O)c1cccs1` (stereo not given), the inhibition (as a rule, the relative decrease from the control value, in per cent) was 46.4% (active). Consider `CCCCCn1c(=O)c(C(=O)NCc2ccccc2)c(O)c2ccccc21`, for which the inhibition is -27.8% (inactive). With `COC(=O)C1=C(c2cc3ccccc3s2)C[C@@H]2CC[C@H]1N2C(=O)NCCO` the figure was -17% (inactive); with `COc1ccc2c(c1O)-c1cccc3c1[C@@H](C2)N(C)CC3`, -10% (inactive); with `COc1cccc(N2C(=O)NC(=O)/C(=C\c3ccc([N+](=O)[O-])s3)C2=O)c1`, 70.3% (active). As for `O=C(CCCn1c(=O)[nH]c2cc(Cl)ccc2c1=O)N1CCC2(CC1)OCCO2`, the inhibition was 17.3% (inactive). As to `CNP1(NC)=Nc2nn(-c3ccccc3)c(N)c2C(c2ccccc2)=N1`, the inhibition was -2.7% (inactive).

`COc1cccc(N2C(=O)NC(=O)/C(=C\c3cn(C)c4ccccc34)C2=O)c1`: the inhibition was 13.4% (inactive). With `O=C(COc1ccc2ccccc2c1)N1CCN(Cc2ccncc2)CC1` the figure was 24.7% (inactive); with `O=C(O)c1ccccc1NC(=O)C1C2CCC(O2)C1C(=O)O` (stereo not given), -7.62% (inactive). With `CCCCCn1c(=O)c(C(=O)Nc2c(C)n(C)n(-c3ccccc3)c2=O)c(O)c2ccccc21`, the inhibition was 45.4% (active). With `Cc1nc2ccccn2c1P(=S)(N1CCCCC1)N1CCCCC1` the figure was 56.2% (active); with `CN(C)C(=O)Oc1cc(=O)n2c3c(cccc13)CCC2`, 13.3% (inactive). With `CC1C2Cn3c(nc4ccccc43)C1N(C)O2` (stereo not given) the figure was -11.3% (inactive).

For `O=C1NC(=O)N(c2ccccc2)C(=O)/C1=C/c1ccc([N+](=O)[O-])s1`, the inhibition is 81.2% (active). With `O=C(O)CCn1cc(C=C2C(=O)NC(=S)NC2=O)c(-c2cccc(Br)c2)n1` the figure was 23.4% (inactive). With `CCCCn1c(=O)c(C(=O)Nc2ccccc2Cl)c(O)c2ccccc21`, the inhibition is 2.29% (inactive).

In the case of `COP(=O)(OC)C(NC(=O)c1ccc(C)cc1)C(Cl)(Cl)Cl` (stereo not given), the inhibition is 11% (inactive).

As for `Fc1ccc(C2N3CCCN23)cc1` (stereo not given), the inhibition is -13.4% (inactive). As for `CCNc1nc2[nH]c(=O)c3c(c2s1)OC(N)=C(C#N)C3c1cccs1` (stereo not given), the inhibition is -13.5% (inactive).

As for `COc1ccc(N2C(=O)/C(=C/c3ccco3)C(=O)NC2=S)cc1`, the inhibition is 23.1% (inactive). For `COC(=O)C1=C(c2ccc(F)cc2OCc2ccccc2)C[C@@H]2CC[C@H]1N2C(=O)NCc1ccc2[nH]ccc2c1`, the inhibition was 9.44% (inactive).

Take `CC(=O)N(C1=NCCCS1)c1ccccc1F`: the inhibition was 3.96% (inactive).

Consider `O=C1C2(Cl)C3(Cl)C4(Cl)C(Cl)(Cl)C5(Cl)C3(Cl)C1(Cl)C5(Cl)C24Cl` (stereo not given), for which the inhibition is -91.8% (inactive). Take `CCc1ccc(OCC(=O)N2CCN(CC(=O)Nc3ccccc3Cl)CC2)cc1`: the inhibition is 12.7% (inactive).
